According to PubChem BioAssay AID504444 (National Center for Advancing Translational Sciences (NCATS), 2011):
Out of some 360,000 compounds screened, about 7,500 (2.1%) were called active. Roughly 20% stayed inconclusive and do not appear here. This excerpt belongs to a sample that is enriched for actives. A number with no mark means an inactive call. Calls come from the whole dose curve; as a rule, active = well fitted inhibition curve with a large enough effect; inconclusive = small, poorly fitted or top-dose-only effect, or effect the other way; inactive = flat fitted curve, though single readings scatter.

Assay: Nrf2 qHTS screen for inhibitors; note: nearly all actives have a fitted effect of over 60% in size
Conditions: A549 ARE-Fluc reporter, luciferase luminescence, 18-24 h; series mostly up to 46 µM; activity change, negative = inhibition: at the top concentration
Procedure, shortened: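 Quantitative HTS in A549 cells stably bearing an antioxidant response element-firefly luciferase construct. Inhibition of Nrf2-driven transcription was scored by luminescence after 18-24 h of compound exposure at 37 °C.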
% is set by controls: 0 for no effect and ±100 for the full control effect; potency is the fitted concentration of half-maximal effect.

Row | SMILES | activity change, negative = inhibition | Potency
1 | CCOC(=O)c1c(C)[nH]c(C)c1S(=O)(=O)N1CCC(C(=O)Nc2ccc(C)c(Cl)c2)CC1 | -27.4% | 
2 | O=C(NN=Cc1ccccc1O)NN=Cc1ccccc1O | 0.438% | 
3 | COc1cc(CNCCN(C)C)ccc1OCc1c(F)cccc1Cl | -10.3% | 
4 | CC(Nc1ncnc2ccc(-c3ccc4c(c3)OCO4)cc12)c1ccco1 (stereo not drawn) | -6.5% | 
5 | CCOc1ccc(CNC(=O)C2CCCN(S(=O)(=O)N(CC)c3ccc(OCC)cc3)C2)cc1 (stereo not drawn) |  | 16.4 µM (active)
6 | Cc1nn(-c2nc(-c3ccccc3)cc(C(F)(F)F)n2)c(C)c1Cl | -27.4% | 
7 | Cc1cccc(NS(=O)(=O)c2ccc([N+](=O)[O-])cc2)n1 | -10.5% | 
8 | CC(C)Cn1c(=O)c2ccccc2n2c(-c3cccc(Cl)c3)nnc12 | 0.39% | 
9 | N#Cc1nc(COc2ccc(-c3ccccc3)cc2)oc1NCc1cccnc1 |  | 13 µM (active)
10 | Cn1c2ccccc2c(=O)c2c(O)cccc21 | 28% | 
11 | COc1ccccc1C(=O)c1ccccc1C(=O)c1ccccc1 | 0.817% | 
12 | CC1CCN(C(=O)c2ccc3c(c2)NC(=O)CN3)CC1 | -7% | 
13 | CC(Nc1nc(C(F)(F)F)nc2ccccc12)c1cccs1 (stereo not drawn) | 4.12% | 
14 | CC(=O)c1cccc(Nc2ccc3cc(S(=O)(=O)N4CCC(C)CC4)ccc3n2)c1 |  | 20.6 µM (active)
15 | COc1ccc2cc(CNc3ccc(OC)c(OC)c3)c(=O)n(CC(=O)Nc3ccccc3F)c2c1 | 0.0911% | 
16 | CCOC(=O)c1cccc(NC(=O)C(Cc2ccccc2)NS(=O)(=O)c2cccc3nsnc23)c1 (stereo not drawn) | 24.3% | 
17 | COc1cccc(C(=O)NC2CCN(C#N)CC2)c1 | 3.93% | 
18 | Cc1ccc(NC(=O)CCNC(=O)c2ccc([N+](=O)[O-])cc2)cc1S(=O)(=O)N1CCOCC1 | 3.63% | 
19 | CC1CCCC(NC(=O)c2cc(S(=O)(=O)N3CCCCC3)ccc2Cl)C1C (stereo not drawn) | 12.3% | 
20 | CN(C)CCCN(C(=O)c1ccc(S(=O)(=O)N2CCCCCC2)cc1)c1nc2cc3c(cc2s1)OCCO3 | 18.3% | 
21 | CCOc1ccc(S(=O)(=O)c2cn(Cc3ccc(OC)cc3)c3ccc(F)cc3c2=O)cc1 | -7.26% | 
22 | CCN(CC)c1cc(NC2CCCCC2)c2c3c(onc13)-c1ccccc1C2=O | -11.4% | 
23 | COc1ccc(CNC(=O)C(NS(=O)(=O)c2cccc3nsnc23)C(C)C)cc1 (stereo not drawn) | -4.3% | 
24 | CCCN(CC(=O)Nc1ccccc1C)C(=O)c1ccc2[nH]c3c(c2c1)CC(C)CC3 (stereo not drawn) |  | 20.6 µM (active)

Row | SMILES | activity change, negative = inhibition | Potency
25 | Cc1cccc(C=CC(=O)c2ccc(Cl)cc2)c1 | -8.77% | 
26 | COc1ccc(NC(=O)C2CCCN(S(=O)(=O)c3cccc4cccnc34)C2)cc1 (stereo not drawn) |  | 23.1 µM (active)
27 | Cc1ccc2cccc(NC(=O)c3cccc4ccccc34)c2n1 | -5.31% | 
28 | COc1cc(C2CC(=O)Oc3cc(OC)c(OC)c(OC)c32)cc(OC)c1OC (stereo not drawn) | -9.18% | 
29 | Cc1ccc(C)c(-n2c(SCC(=O)O)nc3sc4c(c3c2=O)CCCC4)c1 | -21% | 
30 | Cc1ccc(C)n1-c1nnc(N2CCC(C(=O)NCc3ccccc3Cl)CC2)s1 | 4.84% | 
31 | CSc1ccc(CN2C(=O)NC3(CCCCCC3)C2=O)cc1 |  | 18.4 µM (active)
32 | COc1ccccc1NC(=O)c1oc2ccccc2c1NC(=O)C(C)C | -28.5% | 
33 | CC1CCCN(C(=O)CN2C(=O)c3ccccc3S2(=O)=O)C1 (stereo not drawn) | -11.1% | 
34 | Cn1nccc1CNC(=O)c1ccnn1C | -3.22% | 
35 | Cc1cc2n(n1)C(c1cc(C(C)(C)C)c(O)cc1O)Nc1ccccc1-2 (stereo not drawn) | 9.52% | 
36 | Cc1cccc(N2CCN(C(=O)c3cccc(N4C(=O)C5C6C=CC(C6)C5C4=O)c3)CC2)c1C (stereo not drawn) |  | 18.4 µM (active)
37 | CC(C)NC(=S)N1CCN(C(c2ccccc2)c2ccccc2)CC1 | 13.5% | 
38 | COc1ccc(C/C(C)=N/NC(=O)c2ccncc2)cc1 | 9.67% | 
39 | COc1ccc(N2CCN(C3=NS(=O)(=O)C(c4cccc(Br)c4)=C3C)CC2)cc1 | 2.1% | 
40 | Cn1ccc(NC(=O)Nc2ccc(Cl)cc2)n1 | -23.4% | 
41 | Cc1ccc(OCCSc2nc(C)c(Cc3ccccc3)c(=O)[nH]2)cc1 | 7.59% | 
42 | CCOC(=O)c1cccc(NS(=O)(=O)c2c(C(=O)N3CCCCCC3)c(C)n(C)c2C)c1 | 5.58% | 
43 | COc1ccc2sc(-c3ccc(N(C)C)cc3)c(C#CCO)c2c1 | -17.9% | 
44 | Cc1cccc(Nc2nc(C)nc(N)c2S(=O)(=O)c2ccccc2)c1 | -16% | 
45 | Cc1ccc(CN(C(=O)c2ccccc2[N+](=O)[O-])c2ccccn2)cc1 | 0.431% | 
46 | COc1ccc(-n2nnnc2SCC(=O)c2ccc(OC)c(OC)c2)cc1 |  | 16.4 µM (active)
47 | CCOc1cc(N2CCOCC2)c(OCC)cc1NC(=O)COc1cccc(Cl)c1 | -6.27% | 
48 | Cc1ccccc1C(=O)Nc1cc(C)c(O)c(-c2nc3ccccc3o2)c1 | 6.96% | 
